Where “and” joins values, the source holds several entries; their conditions need not be identical. Equal entries are not always repeated. The campaign covered roughly 5,500 compounds. About 2,000 (36%) were called active. Another 18% or so got no clear call; they are omitted. Rule as the data show it: active = normalized growth mostly below about 0.91 (no sharp cut-off); inconclusive = no clear call, values can overlap the other calls; inactive = mostly above about 0.92. The list shows a part of the results.
Assay: chemical genetic growth profiling, strain panel (AID 1159580);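 also: tested at 20 µM; growth read once vehicle control cultures reached saturation at 30 °C; 1 = growth at the plate median or of vehicle wells; lower values mean less growth of the strain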
Settings: S. cerevisiae deletion strains, growth OD

Measured: normalized growth

CCOC(=O)C(Cc1ccc(O)cc1)NC(C)=O (stereo unspecified)
inactive: locus YAL013W, strain DEP1, active compounds read low 0.99 | locus YAL021C, strain ccr4, active compounds read low 1.01 | locus YAL026C, strain drs2, active compounds read low 1.01 | locus YAL030W, strain snc1, active compounds read low 1 | locus YBL061C, strain skt5, active compounds read low 1.02 | locus YBR009C, strain hhf1, active compounds read low 0.974 | locus YBR021W, strain FUR4, active compounds read low 1.01 | locus YBR023C, strain chs3, active compounds read low 1.01 | locus YBR171W, strain sec66, active compounds read low 1.01 | locus YBR229C, strain ROT2, active compounds read low 1.01 | locus YBR231C, strain swc5, active compounds read low 1 | locus YBR279W, strain paf1, active compounds read low 1 | locus YCL011C, strain gbp2, active compounds read low 1 | locus YCL016C, strain dcc1, active compounds read low 1 | locus YCL029C, strain bik1, active compounds read low 0.999 | locus YCL069W, strain vba3, active compounds read low 0.989 | locus YCR088W, strain abp1, active compounds read low 1.01 | locus YDL005C, strain med2, active compounds read low 1.02 | locus YDL035C, strain GPR1, active compounds read low 1.02 | locus YDL040C, strain nat1, active compounds read low 1.01 | locus YDL074C, strain BRE1, active compounds read low 1.02 | locus YDL101C, strain DUN1, active compounds read low 1.02 | locus YDL134C, strain PPH21, active compounds read low 1 | locus YDL185W, strain tfp1, active compounds read low 0.993 | locus YDL192W, strain arf1, active compounds read low 0.996 | locus YDR001C, strain nth1, active compounds read low 1.01 | locus YDR069C, strain doa4, active compounds read low 0.998 | locus YDR101C, strain arx1, active compounds read low 0.996 | locus YDR137W, strain rgp1, active compounds read low 1.02 | locus YDR150W, strain NUM1, active compounds read low 1.01 | locus YDR159W, strain sac3, active compounds read low 0.985 | locus YDR162C, strain NBP2, active compounds read low 1.02 | locus YDR195W, strain ref2 1.01 | locus YDR297W, strain sur2, active compounds read low 1 | locus YDR318W, strain mcm21, active compounds read low 1.01 | locus YDR334W, strain swr1, active compounds read low 0.997 | locus YDR335W, strain msn5, active compounds read low 1.01 | locus YDR388W, active compounds read low 1.01 | locus YDR392W, strain spt3, active compounds read low 1.03 | locus YDR502C, strain sam2, active compounds read low 0.992 | locus YEL003W, strain gim4, active compounds read low 1.01 | locus YEL037C, strain rad23, active compounds read low 1 | locus YEL061C, strain CIN8 (second series), active compounds read low 0.998 | locus YEL061C, strain CIN8, active compounds read low 1.01 | locus YER015W, strain faa2, active compounds read low 1 | locus YER016W, strain bim1, active compounds read low 1.03 | locus YER110C, active compounds read low 1.01 | locus YER111C, strain swi4, active compounds read low 1.02 | locus YER155C, strain BEM2 (second series), active compounds read low 1.04 | locus YER155C, strain BEM2, active compounds read low 1 | locus YER167W, strain BCK2, active compounds read low 1.02 | locus YFR010W, strain ubp6, active compounds read low 0.987 | locus YGL078C, strain dbp3, active compounds read low 0.993 | locus YGL086W, strain mad1, active compounds read low 1 | locus YGL167C, strain pmr1, active compounds read low 1.01 | locus YGL173C, strain kem1, active compounds read low 1.01 | locus YGL227W, strain vid30, active compounds read low 1 | locus YGL240W, strain doc1, active compounds read low 1.03 | locus YGL248W, strain PDE1, active compounds read low 1.01 | locus YGL253W, strain hxk2, active compounds read low 1 | locus YGR078C, strain PAC10, active compounds read low 1.02 | locus YGR135W, strain pre9, active compounds read low 0.989 | locus YGR229C, strain SMI1, active compounds read low 1.03 | locus YGR252W, strain gcn5, active compounds read low 0.961 | locus YHR013C, strain ard1, active compounds read low 1.03 | locus YHR027C, strain rpn1, active compounds read low 1.01 | locus YHR030C, strain SLT2, active compounds read low 1.02 and 0.974 | locus YHR079C, strain IRE1 (second series), active compounds read low 1.01 | locus YHR079C, strain IRE1, active compounds read low 0.984 | locus YHR094C, strain hxt1, active compounds read low 1.01 | locus YHR129C, strain ARP1, active compounds read low 1.01 | locus YHR142W, strain chs7, active compounds read low 1.01 | locus YHR200W, strain rpn10, active compounds read low 1.01 | locus YIL066C, strain RNR3, active compounds read low 1.01 | locus YIL073C, strain SPO22, active compounds read low 1 | locus YIL125W, strain kgd1, active compounds read low 1 | locus YIR030C, strain dcg1, active compounds read low 0.997 | locus YJL092W, strain hpr5, active compounds read low 1 | locus YJL095W, strain BCK1 (second series), active compounds read low 1.03 | locus YJL095W, strain BCK1, active compounds read low 1.04 and 0.965 | locus YJL115W, strain asf1, active compounds read low 0.999 | locus YJL129C, strain trk1, active compounds read low 1.02 | locus YJL134W, strain LCB3, active compounds read low 1.02 | locus YJL154C, strain vps35, active compounds read low 1.01 | locus YJL164C, strain tpk1, active compounds read low 1 | locus YJL166W, strain qcr8, active compounds read low 0.995 | locus YJL168C, strain set2, active compounds read low 1.01 | locus YJL187C, strain SWE1 (second series), active compounds read low 1.02 | locus YJL187C, strain SWE1, active compounds read low 1.01 | locus YJR043C, strain POL32, active compounds read low 1.02 | locus YJR066W, strain TOR1, active compounds read low 0.887
